Source: PubChem BioAssay (EPA / NIEHS)
Active and inactive are the calls of the source. The calls were made as follows: active = hit-call score of the fitted dose curve at least 0.9, where 1 is the maximum; inactive = score below 0.9.

Test: BSK_SAg_SRB: Viability Assessment in the BioMAP Diversity Plus: SAg Assay (AID 2283096);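 also: cells read one day after compound addition; hits may be either gain or loss of signal compared with DMSO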
Conditions: primary human HUVEC with PBMC
Method in brief: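 Human umbilical vein endothelial cells co-cultured with PBMC, read 24 h after compound dosing. Total protein measured by sulforhodamine B staining (0.1% SRB after 10% TCA fixation, absorbance 560 nm); bidirectional fit versus DMSO baseline.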

| SMILES | outcome | AC50 |
| --- | --- | --- |
| COP(=O)(NC(C)=O)SC (centres undefined) | inactive |  |
| CCOP(=O)(SC(C)CC)N1CCSC1=O (centres undefined) | inactive |  |
| Cc1ccn2nc(S(=O)(=O)Nc3c(F)cccc3F)nc2n1 | inactive |  |
| CN1COCN(Cc2cnc(Cl)s2)C1=N[N+](=O)[O-] | inactive |  |
| CC1=NNC(=O)N(/N=C/c2cccnc2)C1 | inactive |  |
| CNC(=O)Oc1cccc2c1OC(C)(C)O2 | inactive |  |
| S=C1NCCN1 | inactive |  |
| CCCSP(=O)(OCC)SCCC | inactive |  |
| CCCCOC(=O)[C@@H](C)Oc1ccc(Oc2ccc(C#N)cc2F)cc1 | inactive |  |
| CCOC(=O)COc1cc(-c2nn(C)c(OC(F)F)c2Cl)c(F)cc1Cl | inactive |  |
| CON=C(C(=O)OC)c1ccccc1CON=C(C)c1cccc(C(F)(F)F)c1 |  | 3.82 µM (active) |
| FC(F)C(F)(F)OCC(Cn1cncn1)c1ccc(Cl)cc1Cl (centres undefined) |  | 20 µM (active) |
| CCc1cccc(C)c1N(C(=O)CCl)C(C)COC (centres undefined) | inactive |  |
| CCC(=O)Nc1ccc(Cl)c(Cl)c1 | inactive |  |
| CSc1nc(NC(C)C)nc(NC(C)C)n1 | inactive |  |
| CCOP(=O)(NC(C)C)Oc1ccc(SC)c(C)c1 (centres undefined) | inactive |  |
| CCOP(=S)(OCC)Oc1ccc([N+](=O)[O-])cc1 | inactive |  |
| CCOP(=O)(OCC)Oc1cc(C)nc(C(C)C)n1 | inactive |  |
| CC[C@H](C)[C@H]1O[C@]2(C=C[C@@H]1C)C[C@@H]1C[C@@H](C/C=C(\C)[C@@H](O[C@H]3C[C@H](OC)[C@@H](O[C@H]4C[C@H](OC)[C@@H](NC)[C@H](C)O4)[C@H](C)O3)[C@@H](C)/C=C/C=C3\CO[C@@H]4[C@H](O)C(C)=C[C@@H](C(=O)O1)[C@]34O)O2 |  | 5.06 µM (active) |
